# Read-outs that look alike come from different tables or passages of the source.
# Assays:
# Design in all cases: species or system human, MV4-11 + K-562 + COLO205 + SK-N-BE2 + OVCAR-8
# [1] = system: MARK3; conditions: read-out: apparent Kd, n = 1
# [2] = system: MARK4; conditions: read-out: apparent Kd, n = 1
# [3] = system: PKN1; conditions: read-out: apparent Kd, n = 1
# [4] = system: PKN3; conditions: read-out: apparent Kd; compound concentrations:100 nM and 1000 nM (sheet 'Samples'); n = 1
# [5] = system: PRKCD; conditions: read-out: apparent Kd, n = 1
# [6] = system: PRKD3; conditions: read-out: apparent Kd, n = 1
# [7] = system: RPS6KA6; conditions: read-out: apparent Kd, n = 1
# [8] = system: SIK2; conditions: read-out: apparent Kd; compound concentrations:100 nM and 1000 nM (sheet 'Samples'); n = 1
# [9] = system: STK4; conditions: read-out: apparent Kd, n = 1
# [10] = system: CDK16; conditions: read-out: apparent Kd, n = 1
# [11] = system: CDK17; conditions: read-out: apparent Kd, n = 1
# [12] = system: LATS1; conditions: read-out: apparent Kd, n = 1
# [13] = system: RIOK2; conditions: read-out: apparent Kd, n = 1
# [14] = system: PLK4; conditions: read-out: apparent Kd; compound concentrations: 100 nM and 1000 nM (sheet 'Samples'), CATDS: 8.6919710650877405E-2; n = 1
# [15] = system: CDK7; conditions: read-out: apparent Kd, n = 1
# [16] = system: PRKAG1; conditions: read-out: apparent Kd, n = 1
# [17] = system: PTK2B; conditions: read-out: apparent Kd, compound concentrations: 100 nM and 1000 nM (sheet 'Samples'), n = 1
# [18] = system: MAPK9; conditions: read-out: apparent Kd, n = 1
# [19] = system: PTK2; conditions: read-out: apparent Kd, compound concentrations: 100 nM and 1000 nM (sheet 'Samples'), n = 1
# [20] = compound concentrations:100 nM and 1000 nM (sheet 'Samples')
compound,measurement,setting,value
Cc1occc1-c1nc(N)c(OC[C@@H](N)Cc2c[nH]c3ccccc23)cc1-c1cc2c(C)n[nH]c2cn1 [GSK1660450B],potency estimated from few doses,[1]; [20],1250 nM
same,potency estimated from few doses,[2]; [20],1110 nM
same,potency estimated from few doses,[3]; [20],87.6 nM
same,potency estimated from few doses,[4],845 nM
same,potency estimated from few doses,[5]; [20],8.62 nM
same,potency estimated from few doses,[6]; [20],170 nM
same,potency estimated from few doses,[7]; [20],19.1 nM
same,potency estimated from few doses,[8],427 nM
same,potency estimated from few doses,[9]; [20],105 nM
NS(=O)(=O)c1ccc(NC=C2C(=O)Nc3ccc4ncsc4c32)cc1 [GW589933X],potency estimated from few doses,"[10]; compound concentrations: 100 nM and 1000 nM (sheet 'Samples'), CATDS: 3.8979394521984997E-2",193 nM
same,potency estimated from few doses,"[11]; compound concentrations: 100 nM and 1000 nM (sheet 'Samples'), CATDS: 2.5834512792532401E-2",479 nM
same,potency estimated from few doses,"[12]; compound concentrations: 100 nM and 1000 nM (sheet 'Samples'), CATDS: 1.9733333265128199E-2",1020 nM
same,potency estimated from few doses,"[6]; compound concentrations: 100 nM and 1000 nM (sheet 'Samples'), CATDS: 1.69814633200863E-2",1760 nM
same,potency estimated from few doses,"[9]; compound concentrations: 100 nM and 1000 nM (sheet 'Samples'), CATDS: 3.75205363662858E-2",208 nM
CC(C)(CO)CNC(=O)c1ccc2c(c1)/C(=N/Nc1ccc(S(N)(=O)=O)cc1)C(=O)N2 [GW301784X],potency estimated from few doses,[10]; [20],53 nM
same,potency estimated from few doses,[11]; [20],212 nM
Nc1nc(-c2ccc3c(N)n[nH]c3c2)cc(N2CCCC(NC(=O)c3ccccc3)C2)n1 (centres unmarked) [GSK2286775B],potency estimated from few doses,[13]; [20],1860 nM
CCn1c(-c2nonc2N)nc2cncc(Br)c21 [SB-738004],potency estimated from few doses,[3]; [20],553 nM
same,potency estimated from few doses,[4],1320 nM
same,potency estimated from few doses,[5]; [20],649 nM
NS(=O)(=O)c1ccc(N/N=C2\C(=O)Nc3ccc4ncccc4c32)cc1 [GW305178X],potency estimated from few doses,"[11]; compound concentrations: 100 nM and 1000 nM (sheet 'Samples'), CATDS: 6.1858788217922803E-2",544 nM
same,potency estimated from few doses,"[9]; compound concentrations: 100 nM and 1000 nM (sheet 'Samples'), CATDS: 4.4831401788358302E-2",1360 nM
COc1cc2ncn(-c3cc(OCc4ccccc4S(C)(=O)=O)c(C#N)s3)c2cc1OC [GSK319347A],potency estimated from few doses,[14],1390 nM
Cl.Cl.NCC(NC(=O)c1cc(-c2ccnc3[nH]ccc23)cs1)c1ccccc1.NCC(NC(=O)c1cc(-c2ccnc3[nH]ccc23)cs1)c1ccccc1 (centres unmarked) [GSK1229959A],potency estimated from few doses,"[10]; compound concentrations: 100 nM and 1000 nM (sheet 'Samples'), CATDS: 1.6665892971292499E-2",2280 nM
same,potency estimated from few doses,"[15]; compound concentrations: 100 nM and 1000 nM (sheet 'Samples'), CATDS: 2.3944449367716902E-2",349 nM
same,potency estimated from few doses,"[3]; compound concentrations: 100 nM and 1000 nM (sheet 'Samples'), CATDS: 2.9664861147502199E-2",155 nM
same,potency estimated from few doses,"[16]; compound concentrations: 100 nM and 1000 nM (sheet 'Samples'), CATDS: 1.9025331184012301E-2",1010 nM
same,potency estimated from few doses,"[5]; compound concentrations: 100 nM and 1000 nM (sheet 'Samples'), CATDS: 2.3457230282112398E-2",380 nM
same,potency estimated from few doses,[17]; CATDS: 1.9759894186564299E-2,828 nM
CN[C@H](C#Cc1c(F)ccc2c1/C(=C/c1[nH]ccc1OC)C(=O)N2)CO.Cl [RO0283049-001],potency estimated from few doses,"[10]; compound concentrations: 100 nM and 1000 nM (sheet 'Samples'), CATDS: 4.8469274935302599E-2",167 nM
same,potency estimated from few doses,"[11]; compound concentrations: 100 nM and 1000 nM (sheet 'Samples'), CATDS: 2.52216381525E-2",797 nM
same,potency estimated from few doses,"[12]; compound concentrations: 100 nM and 1000 nM (sheet 'Samples'), CATDS: 5.43155260129227E-2",134 nM
same,potency estimated from few doses,"[18]; compound concentrations: 100 nM and 1000 nM (sheet 'Samples'), CATDS: 5.4093082413128303E-2",135 nM
same,potency estimated from few doses,"[9]; compound concentrations: 100 nM and 1000 nM (sheet 'Samples'), CATDS: 2.6680938989094499E-2",674 nM
Cn1cc(C2=C(c3ccc(OC[C@@H](O)CO)cc3)C(=O)NC2=O)c2ccccc21 [RO3208546-000],potency estimated from few doses,"[15]; compound concentrations: 100 nM and 1000 nM (sheet 'Samples'), CATDS: 4.6127698813653598E-2",768 nM
same,potency estimated from few doses,"[16]; compound concentrations: 100 nM and 1000 nM (sheet 'Samples'), CATDS: 4.3402383935848998E-2",879 nM
same,potency estimated from few doses,[17]; CATDS: 4.1151087302781601E-2,996 nM
same,potency estimated from few doses,[19]; CATDS: 4.2596941934388698E-2,918 nM
same,potency estimated from few doses,"[7]; compound concentrations: 100 nM and 1000 nM (sheet 'Samples'), CATDS: 5.0913712031047997E-2",626 nM
NS(=O)(=O)c1ccc(N/C=C2\C(=O)Nc3ccc4ncsc4c32)cc1 [GW297361X],potency estimated from few doses,"[10]; compound concentrations: 100 nM and 1000 nM (sheet 'Samples'), CATDS: 4.8575287587601497E-2",557 nM
same,potency estimated from few doses,"[11]; compound concentrations: 100 nM and 1000 nM (sheet 'Samples'), CATDS: 3.2920302363338198E-2",1410 nM
same,potency estimated from few doses,"[9]; compound concentrations: 100 nM and 1000 nM (sheet 'Samples'), CATDS: 4.6410579301478898E-2",611 nM
CNc1nccc(-c2ccc3c(N)n[nH]c3c2)n1 [GSK2206003A],potency estimated from few doses,"[1]; compound concentrations: 100 nM and 1000 nM (sheet 'Samples'), CATDS: 5.1673366030294897E-2",1410 nM
same,potency estimated from few doses,"[13]; compound concentrations: 100 nM and 1000 nM (sheet 'Samples'), CATDS: 5.2095061468969701E-2",1360 nM
COc1cc[nH]c1/C=C1\C(=O)Nc2ccc([N+](=O)[O-])c(N3CC[C@@H](O)C3)c21 [RO0504985-000],potency estimated from few doses,"[10]; compound concentrations: 100 nM and 1000 nM (sheet 'Samples'), CATDS: 3.96360486889639E-2",697 nM
same,potency estimated from few doses,"[11]; compound concentrations: 100 nM and 1000 nM (sheet 'Samples'), CATDS: 2.9599513328136099E-2",2050 nM
same,potency estimated from few doses,"[18]; compound concentrations: 100 nM and 1000 nM (sheet 'Samples'), CATDS: 2.9417077034867501E-2",2110 nM
CCC(CC)(CC)n1cnc2c(N)ncnc21 [SKF-97620],potency estimated from few doses,[19]; CATDS: 2.8719302746770599E-2,1140 nM
CNCC1CCn2c(c(C3=C(c4cn(C)c5ccccc45)C(=O)NC3=O)c3ccccc32)C1 (centres unmarked) [RO0318676-000],potency estimated from few doses,"[11]; compound concentrations: 100 nM and 1000 nM (sheet 'Samples'), CATDS: 2.8092729884281801E-2",1740 nM
same,potency estimated from few doses,"[15]; compound concentrations: 100 nM and 1000 nM (sheet 'Samples'), CATDS: 3.3814045459066702E-2",945 nM
same,potency estimated from few doses,"[3]; compound concentrations: 100 nM and 1000 nM (sheet 'Samples'), CATDS: 2.8488431691069401E-2",1650 nM
same,potency estimated from few doses,"[16]; compound concentrations: 100 nM and 1000 nM (sheet 'Samples'), CATDS: 3.0243229141785101E-2",1340 nM
same,potency estimated from few doses,"[5]; compound concentrations: 100 nM and 1000 nM (sheet 'Samples'), CATDS: 0.12623439225341199",48.7 nM
same,potency estimated from few doses,[17]; CATDS: 3.5074234548869702E-2,849 nM
same,potency estimated from few doses,"[7]; compound concentrations: 100 nM and 1000 nM (sheet 'Samples'), CATDS: 8.7281654841073406E-2",98.7 nM
Cl.Cl.NC[C@H](CC1CCCCC1)NC(=O)c1ccc(-c2ccnc3[nH]ccc23)s1.NC[C@H](CC1CCCCC1)NC(=O)c1ccc(-c2ccnc3[nH]ccc23)s1 [GSK1581428A],potency estimated from few doses,[12]; [20],1120 nM
same,potency estimated from few doses,[3]; [20],538 nM
same,potency estimated from few doses,[5]; [20],719 nM
COc1cc[nH]c1/C=C1\C(=O)Nc2ccc(F)c(C#C[C@@H](O)[C@@H](N)[C@@H](C)O)c21 [RO0283120-000],potency estimated from few doses,[10]; [20],235 nM
same,potency estimated from few doses,[11]; [20],774 nM
same,potency estimated from few doses,[15]; [20],445 nM
same,potency estimated from few doses,[12]; [20],125 nM
same,potency estimated from few doses,[18]; [20],321 nM
same,potency estimated from few doses,[1]; [20],528 nM
same,potency estimated from few doses,[2]; [20],703 nM
same,potency estimated from few doses,[3]; [20],959 nM
same,potency estimated from few doses,[16]; [20],821 nM
same,potency estimated from few doses,[6]; [20],236 nM
same,potency estimated from few doses,[8],878 nM
same,potency estimated from few doses,[9]; [20],765 nM
NS(=O)(=O)c1ccc(N/N=C2\C(=O)Nc3ccc(-c4cnco4)cc32)cc1 [GW276655_KCGS],potency estimated from few doses,[10]; [20],1880 nM
Cl.Nc1nc(-c2ccc3c(c2)C(=Cc2cc(Br)c(O)c(Br)c2)C(=O)N3)cs1 [GW407323A],potency estimated from few doses,"[10]; compound concentrations: 100 nM and 1000 nM (sheet 'Samples'), CATDS: 4.1043878899959203E-2",464 nM
same,potency estimated from few doses,"[11]; compound concentrations: 100 nM and 1000 nM (sheet 'Samples'), CATDS: 2.78233460707746E-2",2030 nM
same,potency estimated from few doses,"[2]; compound concentrations: 100 nM and 1000 nM (sheet 'Samples'), CATDS: 2.9036597376729201E-2",1630 nM
same,potency estimated from few doses,"[6]; compound concentrations: 100 nM and 1000 nM (sheet 'Samples'), CATDS: 3.1520603000909302E-2",1130 nM
Cl.Cl.Cl.c1ccc(Oc2ccc(Nc3ccnc4cc(-c5ccc(CN6CCNCC6)o5)ccc34)cc2)nc1.c1ccc(Oc2ccc(Nc3ccnc4cc(-c5ccc(CN6CCNCC6)o5)ccc34)cc2)nc1 [GW567142A],potency estimated from few doses,"[10]; compound concentrations: 100 nM and 1000 nM (sheet 'Samples'), CATDS: 1.6285845495215501E-2",2450 nM
same,potency estimated from few doses,"[13]; compound concentrations: 100 nM and 1000 nM (sheet 'Samples'), CATDS: 1.8917557706548099E-2",1380 nM

# Reference: publication PMC11062922 (Nature Chemical Biology, 2023)
